Pf growth 48h – inhibits P. falciparum growth in the first generation, 48 h. AID 504832. P. falciparum luciferase growth in erythrocytes, 48 h. Potency, µM (top dose mostly 28.7 µM), most hits filed as inhibitors. actives 5.9% (n = 310,000)
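Cell-based growth assay: transgenic P. falciparum expressing firefly luciferase, cultured in red cells within RPMI 1640 containing 0.5% w/v Albumax, 24 mM bicarbonate and gentamycin. A drop in luciferase activity indicates inhibition.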
SARS PLpro yeast – blocks SARS-CoV papain-like protease in a yeast assay. actives 0.19% (n = 330,000). Potency, µM (doses to about 32.9 µM), hits mostly activators. S. cerevisiae expressing SARS-CoV PLpro, growth rescue; calls by dose curve; also: nearly all actives have a fitted effect of over 55% in size
Sm TGR inh – blocks Schistosoma mansoni thioredoxin glutathione reductase. Q962Y6. purified TGR, DTNB reduction, TNB absorbance 405 nm. Potency, µM (titrated, usually from 114 µM), most hits filed as inhibitors. actives 3% (n = 360,000); also: nearly all actives have a fitted effect of over 60% in size
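Kinetic colorimetric format: TGR-catalysed, NADPH-driven DTNB reduction monitored via TNB absorbance. Enzyme dispensed at 20 nM; compound exposure 15 min at room temperature before reaction start.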
HCV inhibitor – blocks hepatitis C virus; actives 3.4% (n = 340,000); Potency, µM (top dose mostly 41.8 µM), most hits filed as inhibitors; Huh7.5.1 HCVcc-Cre infection, luciferase reporter, 44 h
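Seed cells (1,000/well) for 4 h; treat with compound and infect with HCVcc-Cre, moi about 0.5. Incubate 44 h, then detect luciferase activity.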
Pf growth 96h – P. falciparum growth inhibition at 96 hours. Potency, µM (highest dose often 28.7 µM), hits mostly inhibitors. actives 6.9% (n = 320,000). AID 504834. P. falciparum luciferase reporter growth, 96 h
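Parasite growth measured via integrated firefly luciferase reporter in P. falciparum. Infected erythrocytes at 2% hematocrit, 0.05% parasitemia final were treated 96 hours at 37 C under 5% CO2, and luminescence was read.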
HCMV inh – blocks human cytomegalovirus replication | HFF cells, HCMV-luciferase reporter, 72 h; active compounds read low | activity change, negative = inhibition, % at 57.5 µM | actives 4.5% (n = 410,000) | AID 1259415; in the data active = activity change below about -60%; inconclusive = no clear call, values can overlap the other calls; inactive = above about -39%
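Luciferase read-out from HCMV-luciferase-infected HFFs (MOI 1 PFU/cell) 72 h post infection at 37C; compounds added after 16 h cell attachment; activity normalized between buffer-only basal and Salinomycin (10uM) inhibitor controls.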
Large screens that a line does not name were inactive; ! = repeats disagree. An excerpt weighted towards active compounds, which were near 15% of everything screened. Unless noted, calls follow the shape of the dose curve; as a rule, active = well fitted curve in the direction sought with a large enough effect; inconclusive = small, poorly fitted or top-dose-only effect, or another doubt; inactive = no such curve, though single readings can be large; an effect the other way counts as inactive or inconclusive.

COC(=O)c1sc(SC)c(S(=O)(=O)C(C)C)c1N	Pf growth 48h inconclusive
Cc1ccc(C)c(/C(O)=C2\C(=O)C(=O)N(CCCN3CCOCC3)C2c2cccnc2)c1 (stereo not drawn)	Sm TGR inh 28.2µM, Pf growth 96h 1.85µM
CCN(CC)CCCN=C(C)c1c(O)n(C2CCCCC2)c(=O)[nH]c1=O	Pf growth 96h 6.6µM
CC(=O)N1CCCc2cc(S(=O)(=O)N(CCN(C)C)Cc3ccccc3)ccc21	none (no result: Pf growth 48h, SARS PLpro yeast, HCV inhibitor, Pf growth 96h)
O=C(c1ccc2c(c1)N(Cc1ccccc1)C(=O)c1ccccc1S2(=O)=O)N1CCN(c2ccccn2)CC1	none (no result: Pf growth 48h, SARS PLpro yeast, HCV inhibitor, Pf growth 96h)
CCCCCCN1C[C@@H](O)[C@H](n2cc(COC(=O)c3ccccc3)nn2)C[C@@H]1c1ccccc1	none (no result: Pf growth 48h, SARS PLpro yeast, Sm TGR inh, HCV inhibitor, Pf growth 96h)
Cc1cc(C)cc(-n2ccn3c(CC(C)(C)CC(=O)O)nnc3c2=O)c1	none (no result: Pf growth 48h, SARS PLpro yeast, HCV inhibitor, Pf growth 96h)
CNCCCC12CCC(c3ccccc31)c1ccccc12	Pf growth 48h 12µM, HCV inhibitor inconclusive, Pf growth 96h inconclusive, HCMV inh inconclusive
CCN(Cc1nc2ccccc2c(=O)[nH]1)C(=O)c1cccc(NC(=O)c2cccs2)c1	Pf growth 48h inconclusive, HCV inhibitor inconclusive, Pf growth 96h inconclusive
COc1ccc(Cl)cc1C(=O)NCCc1ccc(S(=O)(=O)NC(=O)NC2CCCCC2)cc1	Pf growth 96h inconclusive, HCMV inh -63
C=CCn1c(CNC(=O)c2ccco2)nnc1SCC(=O)N1c2ccccc2Sc2ccccc21	Sm TGR inh 35.5µM, HCV inhibitor inconclusive, Pf growth 96h inconclusive (no result: Pf growth 48h)
O=c1c(C(c2ccccc2)c2c(O)sc3ccccc3c2=O)c(O)sc2ccccc12	Sm TGR inh inconclusive (no result: Pf growth 48h)
Cc1oc2c(c(=O)c1C)C(=O)CC(c1ccccc1)C2 (stereo not drawn)	Pf growth 48h inconclusive, Pf growth 96h inconclusive
Cc1nn(CC(=O)NC2C(=O)N3C(C(=O)O)=C(CSc4nnnn4C)CSC23)cc1Br (stereo not drawn)	Sm TGR inh 20µM
Cc1csc2nc(COC(=O)c3cccc(NC(=O)COc4ccccc4Cl)c3)cc(=O)n12	HCMV inh -61 (no result: Pf growth 48h, SARS PLpro yeast, HCV inhibitor, Pf growth 96h)
CSCCNC(=O)C1(C)CCN1C(=O)c1cc(C)n(C)n1 (stereo not drawn)	none (no result: Pf growth 48h, SARS PLpro yeast, Sm TGR inh, HCV inhibitor, Pf growth 96h)
Cc1ccc(C2CC(c3cccs3)=NN2C(=O)CSc2nc(=O)n3ccc(C)cc3n2)cc1 (stereo not drawn)	Pf growth 48h 8.3µM, Pf growth 96h inconclusive, HCMV inh inconclusive
O=C(NCC(=O)N(CCc1ccccc1)C(C(=O)NC1CCCCC1)c1ccncc1)c1ccco1 (stereo not drawn)	Pf growth 48h inconclusive, Sm TGR inh inconclusive
Cc1ccc(C(=O)N(c2ccccc2)C2CC(C)N(C(=O)c3ccco3)c3ccccc32)cc1 (stereo not drawn)	Pf growth 48h 10.4µM, HCV inhibitor 11.2µM, HCMV inh inconclusive (no result: Pf growth 96h)
CC(=O)Nc1ccc(-c2csc(NC(=O)CC(NC(C)=O)c3ccccc3)n2)cc1 (stereo not drawn)	Pf growth 48h inconclusive, Pf growth 96h inconclusive
COC(=O)c1ccc(OCCOc2ccccc2)cc1	none (no result: Pf growth 48h)
COc1ccc(C(=O)NCC(c2ccc(F)cc2)N2CCOCC2)cc1S(=O)(=O)N1CCCC1 (stereo not drawn)	Pf growth 48h inconclusive, Pf growth 96h 10.4µM
Cc1ccccc1CN1CCN(CC(=O)NCc2ccco2)C1=O	Sm TGR inh 39.8µM, Pf growth 96h inconclusive
CCOc1cc(-c2nc3ccccc3s2)ccc1O	HCV inhibitor inconclusive
Cc1ccc(S(=O)(=O)n2nc(OC(=O)c3ccccc3F)cc2N)cc1	Sm TGR inh 16µM, Pf growth 96h 12µM
Cc1cccc(C)c1NC(=O)CNC(=O)c1ccc2ccccc2n1	Pf growth 48h inconclusive, Pf growth 96h inconclusive
CCn1c2ccccc2c2cc([N+](=O)[O-])ccc21	Pf growth 48h inconclusive, HCV inhibitor inconclusive
Cc1cc(C)n2nc(N)c(N=Nc3ccc(Cl)cc3)c2n1	none
Cc1ccc(NC(=O)NNC(=O)COc2ccc(Cl)cc2)cc1	none (no result: Pf growth 48h, SARS PLpro yeast, Sm TGR inh, Pf growth 96h)
O=C(Nc1ccc(C(=O)N2CCC(N3CCOCC3)CC2)cc1)c1ccc(Br)o1	Sm TGR inh 32µM
CCCCN(C)CCNC(=O)CN1C(=O)CSc2ccc(S(=O)(=O)N3CCCC3)cc21	SARS PLpro yeast inconclusive
COCCNC(=O)C(NC(=O)C1CCCCC1)C(C)C (stereo not drawn)	Pf growth 96h 0.74µM
O=C(Nc1ccccc1N1CCCCC1)c1ccc(-c2cccc(Cl)c2)o1	Pf growth 96h inconclusive
CCCc1nc2ccccc2n1CCOc1ccccc1	Pf growth 96h 4.1µM (no result: Pf growth 48h)
CC(=O)c1ccc(OCC(=O)N(C2CCCCC2)C2CCS(=O)(=O)C2)cc1 (stereo not drawn)	Pf growth 96h inconclusive

Assay outcomes deposited in PubChem BioAssay by National Center for Advancing Translational Sciences (NCATS).
